Screening data as filed in PubChem.
HCV inhibitor: qHTS Assay for Inhibitors of Hepatitis C Virus (HCV). 340,000 tested, 3.4% active. AID 651820, 2012. Potency, µM (highest dose often 41.8 µM), hits mostly inhibitors. Huh7.5.1 HCVcc-Cre infection, luciferase reporter, 44 h; active = well fitted inhibition curve with a large enough effect; inconclusive = small, poorly fitted or top-dose-only effect, or another doubt; inactive = no such curve, though single readings can be large or run the other way
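HCVcc-Cre virus at an moi near 0.5 was added right after compound to cells cultured 4 h from seeding (1,000 cells/well). Luciferase activity was determined 44 h later, 15 min after substrate addition at RT.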
Lassa entry inh: qHTS for Inhibitors of binding or entry into cells for Lassa Virus. Lassa virus pseudotype entry inhibition, cell reporter. Potency, µM (series often up to 37.9 µM), most hits filed as inhibitors. 300,000 tested, 1.2% active. AID 540256, 2011; calls by dose curve; tested in HEK293 cells; note: nearly all actives have a fitted effect of over 50% in size
VACV Venus inh: qHTS for Stage-Specific Inhibitors of Vaccinia Orthopoxvirus: Venus Reporter Primary qHTS; Vaccinia virus Venus reporter expression, fluorescence; Potency, µM (series often up to 36.5 µM), usual class: inhibitors; 330,000 tested, 0.46% active; calls by dose curve; tested in A549 cells; note: nearly all actives have a fitted effect of over 30% in size
VACV mCherry inh: qHTS for Stage-Specific Inhibitors of Vaccinia Orthopoxvirus: mCherry Reporter Primary qHTS; Vaccinia virus mCherry reporter infection, fluorescence; 310,000 tested, 0.63% active; Potency, µM (doses to about 36.5 µM), most hits filed as inhibitors; calls by dose curve; tested in A549 cells; note: nearly all actives have a fitted effect of over 35% in size
HCMV antiviral: qHTS Assay for inhibitors of the human cytomegalovirus (HCMV) | HFF cells, HCMV-luciferase reporter, 72 h; hits give low values | activity change, negative = inhibition, % at 57.5 µM | 410,000 tested, 4.5% active; in the data active = activity change below about -60%; inconclusive = no clear call, values can overlap the other calls; inactive = above about -39%
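Compounds were evaluated in HFFs infected with an HCMV luciferase reporter virus (MOI 1 PFU/cell). Luciferase in lysates collected 72 h post infection served as the replication measure.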
MARV entry inh: qHTS for inhibitors of binding or entry into cells for Marburg Virus; Marburg virus pseudotyped entry inhibition, cell reporter; Potency, µM (doses to about 37.8 µM), usual class: inhibitors; 300,000 tested, 1.8% active; AID 540276, 2011; calls by dose curve; tested in HEK293 cells
A number is an active result; i = inactive; ? = inconclusive; nt = no result given; [ ] = another dose, or the depositor's remark. Most compounds without a hit are left out; they make up all but 7.8% or so of the library.

SMILES | HCV inhibitor | Lassa entry inh | VACV Venus inh | VACV mCherry inh | HCMV antiviral | MARV entry inh
CS(=O)(=O)c1ccc(Nc2nccc3[nH]c(-c4ccsc4)cc23)cc1 | nt | nt | nt | nt | i | nt
N/C(=N\OC(=O)c1cc([N+](=O)[O-])ccc1Cl)c1ccccn1 | 11µM | ? | i | i | i | ?
Cc1cc(Cl)ccc1NC(=O)CN1CCCC1 | i | ? | i | i | i | i
N#CC1c2ccccc2-n2nncc2CN1S(=O)(=O)c1ccc(Cl)cc1 (stereo not drawn) | ? | nt | i | i | i | nt
Cc1ncc(CNC(=O)N(CCCl)N=O)c(N)n1 | 2.82µM | i | i | i | i | ?
O=C1CN(S(=O)(=O)c2ccccc2)C[C@H]2[C@H](c3ccc(Br)cc3)[C@H](CO)N12 | nt | nt | nt | nt | i | nt
CCCCCn1ccc(=N)cc1 | 6.31µM | i | ? | nt | -72.8 | i
COc1ccc(-n2cnc(N)c2C(=O)c2cccc([N+](=O)[O-])c2)cc1 | i | i | nt | nt | -67.1 | ?
CCCCn1c(NC(=O)c2ccc(Br)o2)c(C(=O)OCC)c2nc3ccccc3nc21 | ? | i | i | i | -71 | i
FC(F)(F)c1cccc(NC(=S)N(CCCN2CCCC2)Cc2cccn2Cc2ccc(Cl)cc2)c1 | i | ? | ? | ? | -67 | ?
CCC(CC)C(C(=O)NC1CCCCC1)N1C(=O)C(=O)c2ccccc21 (stereo not drawn) | nt | nt | nt | nt | i | nt
COc1ccc(-c2nn(-c3ccccc3)cc2CO)cc1 | ? | i | i | nt | i | ?
COc1ccc(C(=O)Nc2ccc(S(=O)(=O)N(C)c3ccccc3)cc2)cc1 | 12.6µM | ? | i | i | -68.9 | ?
COc1cc(/C=N/NC(=S)Nc2cccc(Cl)c2C)ccc1OCC(=O)N1CC(C)OC(C)C1 (stereo not drawn) | 11.2µM | ? | i | i | i | ?
CC(=O)c1ccc(NC(=O)CSc2ccc3nc(-c4ccccc4)cn3n2)cc1 | nt | ? | i | i | i | nt
O=C(Cc1ccccc1)N1CCN(Cc2ccc([N+](=O)[O-])cc2)CC1 | i | i | nt | nt | ? | ?
COc1ccc2cc3c(N)nn(C(=O)Cc4ccccc4OC)c3nc2c1 | ? | nt | i | i | i | nt
Cc1c(C)n(CCc2ccccc2)c2ncnc(NCCCN(C)C)c12 | ? | i | ? | 7.1µM | ? | 8.9µM
NS(=O)(=O)c1ccc(NCc2c(F)cccc2Cl)cc1 | i | i | nt | nt | i | i
Cc1ccc(C(=O)NC2=NCCS2)cc1 | nt | nt | nt | nt | i | i
COc1ccc(-n2cnc3cc([N+](=O)[O-])ccc32)cc1 | i | i | i | i | ? | i
COc1ccc(NC(=O)CSc2nc(C3CC3)nc3ccccc23)cc1 | 11.2µM | ? | ? | ? | ? | ?
COc1ccc(NC(=O)CSc2nc(C)cc(C)c2C(=O)Nc2ccccc2OC)cc1 | nt | i | i | i | i | i
COc1ccc(C2CC(c3cccc(C(F)(F)F)c3)=NN2c2ccc(S(N)(=O)=O)cc2)cc1 (stereo not drawn) | ? | nt | ? | ? | -101.0 | nt
COc1ccccc1N1CCN(C2CCN(S(=O)(=O)c3ccc4ccccc4c3)CC2)CC1 | 14µM | ? | nt | nt | ? | ?
SMILES | HCV inhibitor | Lassa entry inh | VACV Venus inh | VACV mCherry inh | HCMV antiviral | MARV entry inh
Cc1ccc(-c2cc(-c3ccccc3)[nH]c(=S)c2C#N)cc1 | i | i | i | i | i | i
FC(F)(F)c1cccc(Nc2nc3nonc3nc2Nc2ccc(Cl)cc2)c1 | nt | ? | 1.8µM | 2µM | -98 | ?
Cc1nc2cccnc2n1C1CCN(C(=O)Nc2ccc(Cl)cc2)CC1 | nt | i | i | i | i | nt
N#C/C(=C\Nc1ccccc1O)c1nc2ccccc2o1 | 10µM | ? | ? | ? | -95 | ?
O=C(O)c1ccc2c(=O)n3cc(C(=O)c4ccccc4O)cc(Cl)c3nc2c1 | i | nt | nt | nt | -79.8 | nt
CC1CCCCN1Cc1nc2c(c(=O)n(C)c(=O)n2C)n1Cc1ccc(Br)cc1 (stereo not drawn) | nt | i | i | i | i | i
N=C(N)SCc1cn(-c2ccccc2)nc1-c1ccc(Br)cc1 | ? | ? | ? | 11µM | -87 | ?
N=c1n(CCO)c2ccccc2n1Cc1ccccc1 | i | i | ? | nt | ? | ?
Cc1ccc(C(=O)N2C3=C(CCCC3)C(=O)NC23CCCCC3)cc1 | i | i | i | i | i | ?
O=C(CCCN1C(=O)/C(=C\c2cccc(Br)c2)SC1=S)Nc1cccnc1 | ? | ? | ? | ? | -99.4 | 4.47µM
Cc1cc(NC(=O)COC(=O)c2cccc(O)c2)no1 | i | nt | i | i | -64.5 | nt
CCCc1nnc2c(N(C)S(=O)(=O)c3ccc(C)cc3)nc3ccccc3n12 | i | i | i | i | -69 | i
CCOc1ccc(CN(C)C(=O)CCNC(=O)c2ccco2)cc1 | i | nt | nt | nt | i | nt
CCCCCCN1CC(O)=C(c2ccccc2)C1=N | i | i | i | nt | i | i
OC(CN1CCOCC1)Cn1c(-c2cccc(Cl)c2)nc2ccccc21 (stereo not drawn) | i | i | nt | nt | -102 | i
CN(C)C1=NC[C@H](Cc2ccccc2)N1CCCC1CCCCC1 | 4µM | nt | i | ? | i | nt
COCCN1C(=O)C2=C(C1=O)C1N(C)c3ccccc3[C@@]13C[C@@H](CO)N=C3N2 (stereo partly drawn) | nt | nt | nt | nt | nt | i
CCCCCC(O)(c1ccc(OC)cc1)C(CN1CCOCC1)c1ccccc1 (stereo not drawn) | ? | ? | i | i | -60.6 | ?
O=C(CCN1C(=O)/C(=C/C=C/c2ccccc2)SC1=S)Nc1ccccn1 | i | ? | i | i | -64.8 | i
CC(=O)/C(=N\Nc1ccccc1Cl)Sc1nnc(-c2ccccc2)n1-c1ccccc1 | ? | i | i | i | -61.4 | i
COc1ccc(C2CC(c3ccccc3)=NN2c2ccc(S(N)(=O)=O)cc2)cc1 (stereo not drawn) | ? | ? | i | ? | i | ?
COc1ccc(NC(=O)CSc2ncnc3c2cnn3CCc2ccccc2)cc1 | i | 11.2µM | i | i[1.46 µM] | i | ?
N#CC1c2ccccc2-n2nncc2CN1Cc1cc(Cl)cc(Cl)c1 (stereo not drawn) | 5.62µM | nt | i | i | -99.6 | nt
O=C(CSc1nnc(CNC(=O)c2ccccc2F)n1-c1ccccc1)Nc1ccccc1F | nt | i | i | i | i | ?
CCN(C(=O)Cn1c(=O)n(CC2CCC(C(=O)NC)CC2)c(=O)c2sccc21)c1ccccc1 (stereo not drawn) | nt | i | i | i | i | nt
CC1CCCCN1Cc1nc2c(c(=O)n(C)c(=O)n2C)n1CCc1ccccc1 (stereo not drawn) | i | i | i | nt | -66.9 | i
CS(=O)(=O)N1Cc2cnnn2-c2ccccc2C1C#N (stereo not drawn) | i[8.37 µM] | nt | i | i | i | nt
Cc1oncc1C(=O)Nc1ccc2ccccc2c1 | i | nt | nt | nt | i | nt
Cc1onc(-c2c(F)cccc2Cl)c1C(=O)OCC(=O)Nc1cccc(S(=O)(=O)N(C)C)c1 | ? | ? | ? | ? | -70.0 | 15.8µM
COc1cc(CO)ccc1OCc1nnnn1-c1ccc(C)cc1 | i | i | nt | nt | -63.4 | i
